Experimental findings from PubChem BioAssay (NCATS) are described below.

Assay [1] addresses Phospholipid hydroperoxide glutathione peroxidase GPX4 (Homo sapiens) (UniProt P36969). Kind of assay: Primary qHTS Assay for Inhibitors of Recombinant Selenoprotein Glutathione Peroxidase 4 (GPX4) (AID 1845192). For activity change, negative = inhibition: series mostly up to about 50 µM; % is set by controls: 0 for no effect and ±100 for the full control effect. Note: nearly all actives have a fitted effect of over 65% in size. The gist of the method:
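GR-coupled assay: recombinant GPX4 preincubated 30 min with compound at room temperature; final 200 nM GPX4, 1 mM GSH, 0.5 mM cumene hydroperoxide, 0.5 mM NADPH, 100 nM GR, 0.01% BSA, pH 7.5 Tris. NADPH fluorescence (340/450 nm) read at 0 and 15 min.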

A short description of assay [2]: qHTS drug screen for cell cycle checkpoint inhibitors in PARPi-resistant BRCA-mutant ovarian cancer cell lines. (AID 1963452; calls by dose curve). To be noted: PEO1/OlaR viability, CellTiter-Glo luminescence, 96 h, stronger effect = lower value. A digest of the protocol: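 PEO1, PEO4 and PEO1/OlaR ovarian cancer cells, 600 per well, exposed 96 h at 37C to a dilution series. Viability read by CellTiter-Glo luminescence, normalized to DMSO and empty wells; activity summarized as Z-AUC.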

For assay [3], the target named is Cytochrome P450 2C9 (Homo sapiens) (UniProt P11712). Description: qHTS Assay for Inhibitors and Substrates of Cytochrome P450 2C9 (AID 883). Note: nearly all actives have a fitted effect of over 60% in size. Note: potency is the fitted concentration of half-maximal effect. The gist of the method:
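10nM CYP2C9 + 100uM Luciferin-H (=KM), 25mM KPO4; cpd 10 min 37C; NADPH regen, 60 min 37C; stop/detect with P450 Glo-Buffer 20 min; luminescence. Norm. to 57uM sulphaphenazole as full inhibition.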

In assay [4] the target is Peroxisome proliferator-activated receptor delta (Homo sapiens) (UniProt Q03181). Description: qHTS assay for small molecule antagonists of peroxisome proliferator-activated receptor delta signaling (AID 588535; active = well fitted inhibition curve with a large enough effect in the signal ratio, with a control signal flat, not every such curve was filed as active; the % refers to the signal ratio). A digest of the protocol: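 Cells were seeded at 4000 per well in assay medium containing 2% charcoal/dextran FBS and held 5 hrs at 37 C. Compounds were then added for 18 hrs. CCF4 substrate was applied for 2 hrs at room temperature before fluorescence reading.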
Sequence of Peroxisome proliferator-activated receptor delta (Homo sapiens) (Q03181 whole entry, looked up): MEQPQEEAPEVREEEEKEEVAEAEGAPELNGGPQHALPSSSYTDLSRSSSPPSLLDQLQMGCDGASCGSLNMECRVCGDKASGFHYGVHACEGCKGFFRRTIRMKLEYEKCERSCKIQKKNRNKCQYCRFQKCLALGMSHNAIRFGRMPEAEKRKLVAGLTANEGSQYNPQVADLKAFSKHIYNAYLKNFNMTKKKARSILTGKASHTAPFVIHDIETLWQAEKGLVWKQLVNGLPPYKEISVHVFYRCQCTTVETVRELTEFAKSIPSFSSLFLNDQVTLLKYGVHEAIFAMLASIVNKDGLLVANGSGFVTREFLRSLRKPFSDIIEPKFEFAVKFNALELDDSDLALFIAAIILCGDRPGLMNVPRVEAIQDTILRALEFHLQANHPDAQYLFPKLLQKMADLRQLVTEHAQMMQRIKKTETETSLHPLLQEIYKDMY

Assay [5] in a line: Viability counterscreen for antagonist of constitutive androstane receptor (CAR) against the NCATS DSHEA and TCM libraries (AID 1794837).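 Note: compound exposure lasted 24 h before viability reading; 0% is about no effect.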 A digest of the protocol:
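Cell viability, CellTiter-Fluor, Ex/Em 405/540 nm, 1 h at 37C. HepG2-CYP2B6-hCAR, 2,500 cells/well; cpds + CITCO 48 uM final (antagonist mode), 24 h, 37C/5% CO2.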

Assay [6] can be described thus: Viability counterscreen for agonist of constitutive androstane receptor (CAR) against the NCATS DSHEA and TCM libraries (AID 1794838). Note: 0% is about no effect. A digest of the protocol: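 Viability by CellTiter-Fluor fluorescence, 405/540 nm, after 1 h at 37C. HepG2-CYP2B6-hCAR cells were exposed 24 h to test substances in presence of 0.75 uM PK11195 (final).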
Assay [7] addresses Nuclear receptor subfamily 1 group I member 3 (Homo sapiens) (UniProt Q14994). Description: Primary qHTS for agonist of constitutive androstane receptor (CAR) against the NCATS DSHEA and TCM libraries (AID 1794839).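 Note: HepG2 cells expressing human CAR with a CYP2B6 reporter plus PK11195 antagonist; 0% is about no effect.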 A digest of the protocol:
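Luminescence from ONE-Glo luciferase was the agonist read-out in HepG2-CYP2B6-hCAR cells exposed 24 h to test substances. Wells also held the CAR antagonist PK11195 at 0.75 µM final. Viability was by CellTiter-Fluor fluorescence.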

Assay [8] in a line: HepG2 viability counterscreen (readout 2: ATP content) against the NCATS DSHEA and TCM libraries (AID 1794840). Note: 0% is about no effect. A digest of the protocol:
(§1)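 1,000 HepG2 cells/well, 4 h attach; compounds ~24 h, 37C/5% CO2. Readout 1: GF-AFC 25 uM final, 30 min, fluorescence 380/510 nm. Readout 2: CellTiter-Glo, 30 min RT, luminescence.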

The nature of assay [9]: HepG2 viability counterscreen (readout 1: protease activity) against the NCATS DSHEA and TCM libraries (AID 1794841).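 Note: cells exposed to compounds for about 24 h before the protease read; 0% is about no effect.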 A digest of the protocol: as §1
Assay [10] concerns the target Cytochrome P450 3A4 (Homo sapiens) (UniProt P08684). Kind of assay: qHTS for inhibitors of CYP3A4 against the NCATS DSHEA and TCM libraries (AID 1919971).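 Note: % is set by controls: 0 for no effect and ±100 for the full control effect; inhibition lowers luminescence from luciferin made by CYP3A4.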 The gist of the method: (§2)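 Light output from converted D-luciferin reports remaining CYP activity. Compounds preincubate with enzyme and substrate for 15 min; NADPH regeneration (1x final) runs the reaction for 30-45 min.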

The target in assay [11] is Cytochrome P450 2D6 (Homo sapiens) (UniProt P10635). Description: qHTS for inhibitors of CYP2D6 against the NCATS DSHEA and TCM libraries (AID 1919972). Note: % is set by controls: 0 for no effect and ±100 for the full control effect. A digest of the protocol:
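Steps: enzyme plus luciferin substrate dispensed; test substances pinned; 15 min RT; 1x NADPH regenerating solution added, 30–45 min RT protected from light; detection reagent, 30 min RT; luminescence measured. Minus-enzyme wells as background.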

Assay [12] deals with Cytochrome P450 2C9 (Homo sapiens) (UniProt P11712). Description: qHTS for inhibitors of CYP2C9 against the NCATS DSHEA and TCM libraries (AID 1919973). Note: potency is the fitted concentration of half-maximal effect. A digest of the protocol:
as §2

Assay [13] concerns the target Cytochrome P450 2C19 (Homo sapiens) (UniProt P33261). Description: qHTS for inhibitors of CYP2C19 against the NCATS DSHEA and TCM libraries (AID 1919974).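 Note: luminescence from luciferin released by CYP2C19 oxidation of a pro-luciferin substrate; % is set by controls: 0 for no effect and ±100 for the full control effect.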 A digest of the protocol: as §2
Assay [14] is described as follows: KB-3-1 P-gp reporter qHTS against the NCATS DSHEA and TCM libraries (AID 1919975). Note: 0% is about no effect. A digest of the protocol:
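CellTiter-Glo luminescence viability readout; KB-3-1 parental cells, 500/well, attached ~4 h, then compound for ~72 h, 37C, 5% CO2. Bortezomib intraplate control.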

Assay [15] has as its target Cytochrome P450 1A2 (Homo sapiens) (UniProt P05177). Description: qHTS for inhibitors of CYPIA2 against the NCATS DSHEA and TCM libraries (AID 1919976).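 Note: light from luciferin formed by CYP1A2 from a pro-luciferin substrate; series mostly up to about 37 µM; % is set by controls: 0 for no effect and ±100 for the full control effect.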 The gist of the method: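 In this quantitative HTS, inhibition of recombinant human CYP1A2 was measured as loss of luciferin-derived luminescence. Turnover ran 30-45 min at RT after NADPH regeneration solution was added.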

Assay [16] is described as follows: qHTS Counterscreen for compound interference against the NCATS DSHEA and TCM libraries (AID 1919978).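 Note: compounds preincubated with 1 µM D-luciferin or buffer before detection reagent; % of control where 0% means no effect.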 To be noted: firefly luciferase detection reagent interference, luminescence. A digest of the protocol:
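Luminescence counterscreen for detection-kit interference: compounds at 19.5 nM–39.8 uM final, 15 min RT with 1 uM D-luciferin or buffer only; detection reagent added, 30 min RT, then read.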

Assay [17] can be described thus: Dual reporter qHTS for agonist of Pregnane X Receptor (hPXR) against the NCATS DSHEA and TCM libraries: Fluorescence readout (AID 1920058). Note: 0% is about no effect. The gist of the method:
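Measures viability of the PXR reporter HepG2 line by protease-substrate fluorescence (405/540 nm), taken 1 h after CellTiter-Fluor addition. Substances are tested as concentration series over a ~24 h exposure, with rifampicin as agonist control.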

The target of assay [18] is Nuclear receptor subfamily 1 group I member 2 (Homo sapiens) (UniProt O75469). Description: Dual reporter qHTS for antagonist of Pregnane X Receptor (hPXR) against the NCATS DSHEA and TCM libraries: Luminescence Readout (AID 1920060). Note: 0% is about no effect. A digest of the protocol:
(§3)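 Rifampicin-stimulated (2 uM final) hPXR-luciferase HepG2 cells were treated for 24 h with DSNP/TCM substances. Viability came from CellTiter-Fluor fluorescence, reporter activity from ONE-Glo luminescence.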

Assay [19] is described as follows: Dual reporter qHTS for antagonist of Pregnane X Receptor (hPXR) against the NCATS DSHEA and TCM libraries: Fluorescence Readout (AID 1920061). Note: 0% is about no effect. The gist of the method: as §3
Where [20] appears, read: measured here: PEO1 parental Z-AUC.

Records with an inconclusive call do not appear. Calls of active or inactive are those of the source. Unless noted, calls come from the whole dose curve; as a rule, active = well fitted curve in the direction sought with a large enough effect; inconclusive = small, poorly fitted or top-dose-only effect, or another doubt; inactive = no such curve, though single readings can be large; an effect the other way counts as inactive or inconclusive.

Sequence of Phospholipid hydroperoxide glutathione peroxidase GPX4 (Homo sapiens) (P36969 whole entry, looked up): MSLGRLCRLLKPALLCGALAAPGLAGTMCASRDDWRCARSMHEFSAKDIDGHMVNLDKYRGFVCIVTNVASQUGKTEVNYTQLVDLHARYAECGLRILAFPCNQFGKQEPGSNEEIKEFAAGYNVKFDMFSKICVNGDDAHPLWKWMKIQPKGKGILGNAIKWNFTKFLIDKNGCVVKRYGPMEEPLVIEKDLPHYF
Sequence of Cytochrome P450 2C9 (Homo sapiens) (P11712 whole entry, looked up): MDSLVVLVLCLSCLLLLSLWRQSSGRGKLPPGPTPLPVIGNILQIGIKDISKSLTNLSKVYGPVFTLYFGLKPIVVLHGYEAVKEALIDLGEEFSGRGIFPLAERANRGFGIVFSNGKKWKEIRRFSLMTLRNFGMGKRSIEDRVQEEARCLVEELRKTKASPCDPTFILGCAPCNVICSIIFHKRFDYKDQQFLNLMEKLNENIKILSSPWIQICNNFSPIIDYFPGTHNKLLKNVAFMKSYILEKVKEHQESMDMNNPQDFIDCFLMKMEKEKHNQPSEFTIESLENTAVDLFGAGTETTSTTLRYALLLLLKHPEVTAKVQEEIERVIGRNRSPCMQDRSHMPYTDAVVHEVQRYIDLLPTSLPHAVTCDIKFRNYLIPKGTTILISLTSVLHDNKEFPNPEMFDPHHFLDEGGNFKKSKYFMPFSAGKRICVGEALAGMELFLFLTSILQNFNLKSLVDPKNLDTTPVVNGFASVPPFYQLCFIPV
Sequence of Cytochrome P450 3A4 (Homo sapiens) (P08684 whole entry, looked up): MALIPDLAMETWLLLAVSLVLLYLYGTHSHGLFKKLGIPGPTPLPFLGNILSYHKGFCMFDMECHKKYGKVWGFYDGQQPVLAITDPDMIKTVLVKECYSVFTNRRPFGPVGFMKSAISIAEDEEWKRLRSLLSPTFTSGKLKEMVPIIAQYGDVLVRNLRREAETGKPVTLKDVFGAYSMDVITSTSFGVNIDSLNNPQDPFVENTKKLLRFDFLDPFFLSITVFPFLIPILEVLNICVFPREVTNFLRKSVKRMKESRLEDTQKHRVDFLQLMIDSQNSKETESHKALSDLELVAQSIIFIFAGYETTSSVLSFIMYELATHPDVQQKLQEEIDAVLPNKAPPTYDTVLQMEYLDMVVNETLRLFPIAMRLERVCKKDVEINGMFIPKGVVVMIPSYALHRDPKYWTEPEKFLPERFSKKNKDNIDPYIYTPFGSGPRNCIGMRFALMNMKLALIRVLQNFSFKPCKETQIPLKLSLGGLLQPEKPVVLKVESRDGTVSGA
Sequence of Cytochrome P450 2D6 (Homo sapiens) (P10635 whole entry, looked up): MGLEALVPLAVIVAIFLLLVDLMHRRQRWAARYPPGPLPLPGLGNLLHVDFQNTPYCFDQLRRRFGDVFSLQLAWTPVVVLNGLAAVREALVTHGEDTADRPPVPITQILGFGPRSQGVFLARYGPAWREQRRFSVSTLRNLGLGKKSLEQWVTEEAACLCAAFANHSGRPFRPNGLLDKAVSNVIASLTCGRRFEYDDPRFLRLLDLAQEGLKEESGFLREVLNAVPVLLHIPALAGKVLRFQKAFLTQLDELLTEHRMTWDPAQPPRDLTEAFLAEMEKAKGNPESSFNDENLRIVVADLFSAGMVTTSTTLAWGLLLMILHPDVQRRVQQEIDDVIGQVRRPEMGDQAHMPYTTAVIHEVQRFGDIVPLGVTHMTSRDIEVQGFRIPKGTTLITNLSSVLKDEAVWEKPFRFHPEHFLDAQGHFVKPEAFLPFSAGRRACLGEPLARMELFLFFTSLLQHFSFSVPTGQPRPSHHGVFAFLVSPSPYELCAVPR
Sequence of Nuclear receptor subfamily 1 group I member 3 (Homo sapiens) (Q14994 whole entry, looked up): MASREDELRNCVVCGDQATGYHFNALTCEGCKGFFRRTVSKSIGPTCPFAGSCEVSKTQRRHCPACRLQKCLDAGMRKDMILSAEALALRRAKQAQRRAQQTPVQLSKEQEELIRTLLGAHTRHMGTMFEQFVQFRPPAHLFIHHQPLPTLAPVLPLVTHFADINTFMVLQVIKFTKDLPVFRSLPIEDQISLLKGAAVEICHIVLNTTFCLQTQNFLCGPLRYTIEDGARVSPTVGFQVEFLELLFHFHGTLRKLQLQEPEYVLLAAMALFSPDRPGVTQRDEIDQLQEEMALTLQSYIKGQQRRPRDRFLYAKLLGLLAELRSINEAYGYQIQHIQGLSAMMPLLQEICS
Sequence of Cytochrome P450 1A2 (Homo sapiens) (P05177 whole entry, looked up): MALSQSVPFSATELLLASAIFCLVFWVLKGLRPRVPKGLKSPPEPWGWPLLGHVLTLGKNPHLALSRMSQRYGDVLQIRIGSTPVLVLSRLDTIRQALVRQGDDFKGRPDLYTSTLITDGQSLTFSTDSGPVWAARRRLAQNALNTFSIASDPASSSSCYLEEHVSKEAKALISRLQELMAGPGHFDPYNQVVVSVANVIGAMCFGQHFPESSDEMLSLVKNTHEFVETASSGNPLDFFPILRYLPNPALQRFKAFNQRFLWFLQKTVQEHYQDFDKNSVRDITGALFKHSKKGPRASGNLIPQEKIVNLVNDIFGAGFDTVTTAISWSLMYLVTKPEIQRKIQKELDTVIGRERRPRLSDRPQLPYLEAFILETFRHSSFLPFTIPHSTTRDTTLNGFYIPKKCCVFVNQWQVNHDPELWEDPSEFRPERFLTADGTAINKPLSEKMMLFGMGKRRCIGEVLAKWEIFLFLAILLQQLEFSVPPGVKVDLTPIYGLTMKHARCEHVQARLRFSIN
Sequence of Nuclear receptor subfamily 1 group I member 2 (Homo sapiens) (O75469 whole entry, looked up): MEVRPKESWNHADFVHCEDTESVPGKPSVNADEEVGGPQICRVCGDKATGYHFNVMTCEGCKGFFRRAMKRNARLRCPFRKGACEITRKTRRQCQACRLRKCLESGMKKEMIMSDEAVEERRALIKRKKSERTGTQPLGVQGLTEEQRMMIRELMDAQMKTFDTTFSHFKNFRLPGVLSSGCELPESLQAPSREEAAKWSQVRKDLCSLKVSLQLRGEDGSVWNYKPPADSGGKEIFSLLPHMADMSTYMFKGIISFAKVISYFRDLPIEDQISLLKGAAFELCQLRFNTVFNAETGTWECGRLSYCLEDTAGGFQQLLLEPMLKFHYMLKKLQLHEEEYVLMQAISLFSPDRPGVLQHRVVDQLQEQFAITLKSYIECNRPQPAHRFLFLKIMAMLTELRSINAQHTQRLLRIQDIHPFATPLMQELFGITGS
Sequence of Cytochrome P450 2C19 (Homo sapiens) (P33261 whole entry, looked up): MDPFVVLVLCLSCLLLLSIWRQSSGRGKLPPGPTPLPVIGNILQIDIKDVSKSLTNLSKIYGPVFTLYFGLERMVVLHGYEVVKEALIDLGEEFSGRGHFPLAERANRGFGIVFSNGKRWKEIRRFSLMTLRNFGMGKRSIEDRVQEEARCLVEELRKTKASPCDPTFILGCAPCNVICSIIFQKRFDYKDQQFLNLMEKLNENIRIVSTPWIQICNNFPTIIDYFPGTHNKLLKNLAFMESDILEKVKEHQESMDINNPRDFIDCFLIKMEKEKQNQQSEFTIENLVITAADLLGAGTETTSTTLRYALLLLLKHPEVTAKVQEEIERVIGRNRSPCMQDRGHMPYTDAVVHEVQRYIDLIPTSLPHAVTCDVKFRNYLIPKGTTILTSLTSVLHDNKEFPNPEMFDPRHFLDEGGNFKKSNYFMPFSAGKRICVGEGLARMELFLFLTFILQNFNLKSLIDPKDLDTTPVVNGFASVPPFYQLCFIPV

For the molecule `O=C(O)CCCN1CCC(O[C@@H](c2ccc(Cl)cc2)c2ccccn2)CC1`, the Potency entry in assay [1] is “inactive”.
For `CC[C@@]1([C@@H]2O[C@@H]([C@H]3O[C@@](O)(CO)[C@H](C)C[C@@H]3C)C[C@@H]2C)CC[C@H]([C@]2(C)CCC3(C[C@H](O)[C@@H](C)[C@@H]([C@@H](C)[C@@H](OC)[C@H](C)C(=O)O)O3)O2)O1` (stereo not given in full), the Potency entry in assay [1] is “inactive”. Further, the Z-AUC is -0.884 (inactive) in assay [2], -0.753 in assay [2] (setting [20]) and -1.58 in assay [2] (measured here: PEO4 Z-AUC).
Consider `NC(=O)[C@@H]1CC[C@@H]2CN1C(=O)N2OS(=O)(=O)O`, for which the Potency result in assay [1] was “inactive”.
With `O=c1ccc2cc3ccoc3cc2o1`, in assay [3], the Potency is 7.94 µM (active).
`CCCCCCCCOC(=O)c1cc(O)c(O)c(O)c1`: the Potency result in assay [4] is “inactive”.
As for `C[Si](C)(C)O[Si](C)(C)O[Si](C)(C)C`, the Potency result in assay [4] and in assay [1] was “inactive” each time.
With `N#CCCn1c(=O)c(-c2ccc(Cl)cc2)nc2cnc(N3CCOCC3)nc21`, the Potency entry in assay [3] is “inactive”.
Take `Cc1cc(/C=C/C#N)cc(C)c1Nc1ccnc(Nc2ccc(C#N)cc2)n1`: in assay [1], the Potency result is “inactive”.
Turning to `CCC(CC)[C@H](NC(C)=O)[C@@H]1[C@H](O)[C@@H](C(=O)O)C[C@H]1N=C(N)N`, the activity change, negative = inhibition in assay [1] was -9.13% [at 0.409 µM] (inactive).
As for `O=C1O[C@H]2[C@H](OC(O)[C@@H]2O)[C@@H]1O` (stereo not given in full), in assay [1], the Potency entry was “inactive”.
As to `O=C(O)CCCCCCCCC(=O)O`, in [4], the Potency entry was “inactive”.
Same read-out and setting: with `O=C(Nc1ccccc1)c1ccccc1O` the entry was “inactive”.
For the molecule `O=C1CCC[C@@H]2[C@@H]3CCC[N@+]4([O-])CCC[C@H](CN12)[C@H]34`, in [1], the Potency entry was “inactive”. For the same molecule, the Z-AUC in assay [2] was 1.48 (inactive); in assay [2] (setting [20]), 0.635; in assay [2] (measured here: PEO4 Z-AUC), 0.881.
On to `COc1ccc2[nH]cc(CCNc3ncncc3-c3ccccc3OC)c2c1`, for which the Potency in assay [3] is 0.251 µM (active).
With `COc1cccc(-c2nc(N(C)C)c3ccccc3n2)c1`, in assay [3], the activity change, negative = inhibition is 45.3% [at 2.29 µM] (inactive).
As to `COCCn1c(=O)c(-c2cccs2)nc2cnc(N3CCNCC3)nc21`, the Potency in [3] was 2 µM (active).
Same read-out and setting: the same measure for `COc1ccc2[nH]cc(CCNc3ncnc4ccc(-c5cccc(C#N)c5)cc34)c2c1`: 0.0631 µM (active); for `CCNc1ncc2nc(CCc3ccccc3)c(=O)n(CCC#N)c2n1`: 6.31 µM (active).
Still for that read-out and setting: with `O=c1c(-c2ccccc2)nc2cnc(N3CCOCC3)nc2n1CCc1ccccc1` the figure was 7.94 µM (active).
On to `CC(C)=CCCC(C)(OC1OC(COC2OC(CO)C(O)C2O)C(O)C(O)C1O)C1CCC2(C)C1C(O)CC1C3(C)CCC(OC4OC(CO)C(O)C(O)C4OC4OC(CO)C(O)C(O)C4O)C(C)(C)C3CCC12C` (stereo not given), for which the molecule was called inactive in assay [5], in [6], in assay [8], in assay [9], in [14] and in [17]. For the same molecule, the call in assay [18] and in assay [19] was inactive. Also, the Potency entry in assay [7], in [10], in assay [11], in assay [12], in [13] and in assay [15] was “inactive” each time. The max response in assay [16] is 2.08% (inactive).
On to `O=c1cc(-c2ccc(O)cc2)oc2cc(O[C@@H]3O[C@H](CO)[C@@H](O)[C@H](O)[C@H]3O[C@@H]3OC[C@](O)(CO)[C@H]3O)cc(O)c12`, for which the molecule was called inactive in [5], in assay [6], in assay [8], in [9], in [14] and in [17]. The molecule was classed as inactive in [18] and in [19]. Also, the Potency result in assay [7], in assay [10], in [11] and in assay [15] was “inactive” each time. For the same molecule, the Potency in assay [12] was 8.91 µM (active). Further, the max response in [16] is 5.67% (inactive).
